Screening results as filed in PubChem.
KCNQ2 pot – potentiators of rat KCNQ2 potassium channel | B-score at 10 µM | CHO-K1 KCNQ2, FluxOR thallium flux fluorescence; stronger effect = higher value | 310,000 compounds, 0.54% hits;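 active = fluorescence ratio B-score at least 3 SD of library B-scores, with initial fluorescence B-score within 3 of them, cut at about 5.3 in these data; same plate scores as AID 2156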;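 also: B-score of peak minus minimum over baseline fluorescence ratio after K+ and Tl+ stimulus; positive B-score means potentiation of KCNQ2 with more thallium influx and brighter signal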
Target sequence (O88943 whole entry, looked up): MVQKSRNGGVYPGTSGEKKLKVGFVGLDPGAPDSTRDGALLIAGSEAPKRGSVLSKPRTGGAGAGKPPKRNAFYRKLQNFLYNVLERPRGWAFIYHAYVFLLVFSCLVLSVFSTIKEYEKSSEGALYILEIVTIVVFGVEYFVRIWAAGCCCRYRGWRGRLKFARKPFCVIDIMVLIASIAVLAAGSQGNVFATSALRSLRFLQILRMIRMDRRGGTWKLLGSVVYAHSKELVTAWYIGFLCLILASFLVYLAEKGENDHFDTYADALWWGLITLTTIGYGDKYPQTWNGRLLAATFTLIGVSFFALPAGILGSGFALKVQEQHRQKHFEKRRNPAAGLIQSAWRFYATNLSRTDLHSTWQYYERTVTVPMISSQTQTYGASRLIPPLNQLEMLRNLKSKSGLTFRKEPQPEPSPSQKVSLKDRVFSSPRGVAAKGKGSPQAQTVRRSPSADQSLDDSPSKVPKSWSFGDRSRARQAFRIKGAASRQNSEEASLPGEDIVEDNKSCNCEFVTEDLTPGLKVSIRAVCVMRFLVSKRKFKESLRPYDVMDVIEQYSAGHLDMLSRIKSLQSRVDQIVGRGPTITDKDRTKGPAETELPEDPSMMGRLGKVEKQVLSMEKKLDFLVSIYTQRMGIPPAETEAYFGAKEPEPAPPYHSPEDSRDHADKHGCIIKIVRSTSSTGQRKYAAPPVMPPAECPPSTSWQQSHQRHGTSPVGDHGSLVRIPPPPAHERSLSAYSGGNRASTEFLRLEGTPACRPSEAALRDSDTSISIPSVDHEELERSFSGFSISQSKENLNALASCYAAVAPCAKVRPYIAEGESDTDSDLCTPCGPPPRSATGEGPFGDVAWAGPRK
KCNQ2 block – rat KCNQ2 potassium channel inhibitors, primary screen, cell-based, CHO-K1, FluxOR thallium flux, B-score. B-score at 10 µM. Potassium voltage-gated channel subfamily KQT member 2 (Rattus norvegicus), O88943. 310,000 compounds, 1.1% hits. 20 min; stronger effect = lower value;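 active = fluorescence ratio B-score at most minus 3 library SDs, with starting brightness B-score within 2 library SDs, cut at about -5.5 in these data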
KCNQ2 inh conf – rat KCNQ2 potassium channel inhibitors, confirmation, cell-based, thallium flux; shares compounds with KCNQ2 block; KCNQ2-expressing cells, inhibition; stronger effect = lower value; activity change, negative = inhibition, % at 10 µM; 1,000 compounds, 57% hits;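 also: 0% = vehicle wells and values are ratio percent relative to vehicle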
KCNQ1 spec – human KCNQ1 channel inhibition, counter-screen for KCNQ2 inhibitor project, cell-based, FluxOR thallium flux; shares compounds with KCNQ2 block; activity change, negative = inhibition, % at 10 µM; KCNQ1-expressing cells, FluxOR thallium flux fluorescence; stronger effect = lower value; 1,000 compounds, 15% hits; AID 493026, 2011;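 active = activity change at least 3 SD of negative controls below their mean in both duplicate wells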;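 also: CHO cells stably transfected with KCNQ1 and depolarized by potassium stimulus; peak minus minimum fluorescence over baseline after thallium addition; 0% = vehicle negative control and -100% = blank without thallium stimulus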
CHO Tl ctr – thallium flux change in parental CHO cells, counter-screen for KCNQ2 inhibitor project | shares compounds with KCNQ2 block | stronger effect = lower value | activity change, % at 10 µM | 1,000 compounds, 14% hits;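 also: 0% = vehicle negative controls with stimulus buffer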
KCNQ2 patch conf – rat KCNQ2 channel inhibitors, confirmation, cell-based, automated patch clamp, single concentration; shares compounds with KCNQ2 block; KCNQ2-expressing cells, automated patch clamp current; calls only at 10 µM; 550 compounds, 49% hits
Kir21 conf inh – mouse Kir2.1 channel blockers, retest, confirmation, cell-based, FluxOR thallium flux, duplicate; shares compounds with KCNQ2 pot; Kir2.1-expressing cells, FluxOR thallium flux fluorescence; stronger effect = lower value; Tl flux remaining, % of negative control (stronger effect = lower value), % at 10 µM; 2,300 compounds, 41% hits;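 active = Primary-screen hit whose thallium flux fell at least 3 control SD below untreated wells in both duplicates, with normal baseline fluorescence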;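 also: 0% = blank wells without stimulus and 100% = stimulated no-compound controls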
HEK293 Tl flux – parental HEK293 activity in Kir2.1 inhibitor counter-screen; shares compounds with KCNQ2 pot; parental HEK293 cells, FluxOR thallium flux fluorescence; 0% = unstimulated blank wells; FluxOR signal as % of negative control (100 = no effect), % at 10 µM; 2,300 compounds, 19% hits; AID 2105;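 active = dye signal at least 3 control SD above or below untreated wells in both duplicates, raw fluorescence within 3, either direction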;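 also: percent is based on the flux ratio of peak minus minimum fluorescence over baseline F0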
* hit, by the source's call. Hits are enriched below; roughly 1.6% of the tested compounds scored in any of these assays. Unless noted, no rule for the calls is given here.

For Cc1c(C(=O)N2CCCCC2)c(S(=O)(=O)NCCc2ccc(Cl)cc2)c(C)n1C the results were KCNQ2 pot 0.38 and KCNQ2 block inactive.
Screening COC(=O)c1ccc2c(c1)C(C)(C)C(/C=C/c1ccc(OC)c(OC)c1OC)=[N+]2C returned KCNQ2 pot -16, KCNQ2 block -16*, KCNQ2 inh conf -70%*, KCNQ1 spec -66%*, CHO Tl ctr -60%*, KCNQ2 patch conf inactive, Kir21 conf inh 31%* and HEK293 Tl flux inactive.
C=CCN(C(=O)c1csnn1)C(C(=O)NCc1ccc(F)cc1)c1cccs1 (centres undefined) was read as KCNQ2 block inactive.
Screening COc1ccc(CNCc2cccc(C)c2)cc1 returned KCNQ2 pot 0.68 and KCNQ2 block inactive.
Screening CC(=O)c1c(CSc2ccccc2)oc2ccc(O)c(CN(C)C)c12 returned KCNQ2 block inactive, Kir21 conf inh 38%* and HEK293 Tl flux 64%*.
CN1\C(=C/C=C/C=C/C=[N+](C)C)C(C)(C)c2ccccc21 was read as KCNQ2 pot -9.7, KCNQ2 block -9.7*, KCNQ2 inh conf -48%*, KCNQ1 spec -36%*, CHO Tl ctr -36%*, KCNQ2 patch conf active, Kir21 conf inh 12%* and HEK293 Tl flux inactive.
Screening Cc1ccc(C(C)C)c(OCC(=O)NCC(c2cccs2)N2CCOCC2)c1 (centres undefined) returned KCNQ2 pot -8.4, KCNQ2 block -8.4*, KCNQ2 inh conf -38%*, KCNQ1 spec inactive, CHO Tl ctr inactive, KCNQ2 patch conf inactive, Kir21 conf inh 78%* and HEK293 Tl flux inactive.
For Cc1ccc(C)c(NC(=S)N(Cc2ccco2)C(C)c2cccs2)c1 (centres undefined) the results were KCNQ2 block inactive.
Screening Cc1cc(C)n(-c2nc(SCCN(C)C)c3c4c(sc3n2)CCCC4)n1 returned KCNQ2 pot -8.9, KCNQ2 block -8.9*, KCNQ2 inh conf -30%*, KCNQ1 spec -31%*, CHO Tl ctr inactive, KCNQ2 patch conf inactive, Kir21 conf inh inactive and HEK293 Tl flux inactive.
Screening O=[N+]([O-])c1ccccc1COc1ccc(Cl)c2cccnc12 returned KCNQ2 block inactive.
For Cc1ccccc1Nc1nc(N)nc(CSc2ccc(F)cc2)n1 the results were KCNQ2 block inactive.
For CC(NC(=O)Nc1ccc(Cl)cc1)c1ccccc1 (centres undefined) the results were KCNQ2 block inactive.
Screening O=C(/C=C/c1cc(Br)ccc1O)c1ccco1 returned KCNQ2 pot -7.7, KCNQ2 block -7.7*, KCNQ2 inh conf -36%*, KCNQ1 spec -41%*, CHO Tl ctr -29%*, KCNQ2 patch conf inactive, Kir21 conf inh 73%* and HEK293 Tl flux inactive.
Cc1c(Cc2ccccc2)c(=O)oc2c(CN(C)C)c(O)c(Cl)cc12 was read as KCNQ2 pot 0.93 and KCNQ2 block inactive.
COc1ccc(C2CC(c3ccc4ccccc4c3OC(C)=O)=NN2C(C)=O)cc1 (centres undefined) was read as KCNQ2 block inactive.
For c1ccc(Cc2nc3ccccc3n2Cc2ccccc2)cc1 the results were KCNQ2 pot -8.1, KCNQ2 block -8.1*, KCNQ2 inh conf -46%*, KCNQ1 spec -44%*, CHO Tl ctr -36%*, KCNQ2 patch conf inactive, Kir21 conf inh 64%* and HEK293 Tl flux 77%*.
COc1cc(C(C)=O)ccc1OCC(=O)N(CCC1=CCCCC1)c1c(N)n(Cc2ccccc2)c(=O)[nH]c1=O was read as KCNQ2 pot 1.4 and KCNQ2 block inactive.
`CCOC(=O)[C@@H]1C(c2c(OC)cc(OC)cc2OC)=NO[C@@H]1C(=O)OCC` gave KCNQ2 pot 0.49 and KCNQ2 block inactive.
`NC(N)=N/N=C/c1ccc(OCc2ccccc2)cc1` gave KCNQ2 pot -6.8, KCNQ2 block -6.8*, Kir21 conf inh 16%* and HEK293 Tl flux inactive.
`Cc1cccc(/C=N/NC(=O)c2c(-c3ccccc3)noc2C)c1O` gave KCNQ2 block inactive.
Screening CCCn1c(NCc2c[nH]c3ccccc23)nc2ccccc21 returned KCNQ2 pot -7.9, KCNQ2 block -7.9*, KCNQ2 inh conf -28%*, KCNQ1 spec inactive, CHO Tl ctr inactive, KCNQ2 patch conf active, Kir21 conf inh 42%* and HEK293 Tl flux inactive.
`O=C(NC(=S)Nc1ccc(Cl)cc1)c1cncc(Br)c1` gave KCNQ2 pot 2.9 and KCNQ2 block inactive.
For CCN1/C(=C/c2sc(-c3ccccc3C)c[n+]2C)Sc2ccccc21 the results were KCNQ2 pot -7, KCNQ2 block -7*, KCNQ2 inh conf inactive, KCNQ1 spec inactive, CHO Tl ctr inactive, Kir21 conf inh 24%* and HEK293 Tl flux inactive.
Screening CCn1c(SC)nnc1C1CCN(CC(=O)Nc2ccccc2N2CCOCC2)CC1 returned KCNQ2 pot 1.7 and KCNQ2 block inactive.
For O=C(Nc1ccc(F)cc1)c1sccc1SCc1cccc(C(F)(F)F)c1 the results were KCNQ2 block inactive.
Cc1c(OCC(=O)NCC2CCC(C(=O)O)CC2)ccc2c(-c3ccccc3)cc(=O)oc12 (centres undefined) was read as KCNQ2 pot 0.21 and KCNQ2 block inactive.
Screening Cc1ccc(-c2nc(CS(=O)CC(=O)NCCN3CCCCC3C)c(C)o2)cc1 (centres undefined) returned KCNQ2 pot 1.6 and KCNQ2 block inactive.
Screening COC(=O)C1=C(C)N(c2ccc(OC)c(OC)c2)C(=O)/C1=C\c1ccco1 returned KCNQ2 pot 0.96 and KCNQ2 block inactive.
`CC(C)c1nc(SCC(=O)Nc2ccc(C(=O)O)cc2)c2c3c(sc2n1)CCCC3` gave KCNQ2 block inactive.
For Cc1cccc(N2CCN(C(=O)C(Cc3ccccc3)n3cccc3)CC2)c1C (centres undefined) the results were KCNQ2 pot -13, KCNQ2 block -13*, KCNQ2 inh conf -43%*, KCNQ1 spec -34%*, CHO Tl ctr -31%* and KCNQ2 patch conf inactive.
Screening O=C(CSc1nnnn1-c1ccc2c(c1)OCCO2)N1CCN(C(=O)c2ccco2)CC1 returned KCNQ2 pot 0.35 and KCNQ2 block inactive.
